# Data as given in PubChem BioAssay AID1578 (Sanford-Burnham Center for Chemical Genomics, 2009).
# The campaign covered roughly 290,000 compounds. About 3,000 (1%) were called active. The list comes from a sample in which actives are over-represented; it also holds similar structures and randomly drawn compounds. A number with no mark means an inactive call. Cut-off read from the data, not from the text of the source: active = inhibition mostly above about 36% (no sharp cut-off); inactive = mostly below about 34%.
# Assay: NOD1 signaling inhibitors, primary screen, cell-based, luminescence, uHTS (AID 1578);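 note: HEK-293T reporter cells stimulated with the NOD1 agonist gamma-tri-DAP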
# Details: NOD1-driven NF-kB luciferase reporter cells, at 4 µM, stronger effect = higher value
row,Compound,inhibition
1,O=C(CCl)Nc1cccc(CP(=O)(c2ccccc2)c2ccccc2)c1,106% (active)
2,COC(=O)c1cc(CSc2ncnc3sccc23)oc1C,-1.8%
3,O=[N+]([O-])c1ccc(Nc2ccccc2O)c2nonc12,-3.2%
4,CC(=O)c1ccc(N2CCN(C(=O)CN(C)S(=O)(=O)c3cnc[nH]3)CC2)cc1,-22.7%
5,Cc1ccc(-n2[nH]c(=O)c3cccnc32)cc1,4.2%
6,Cc1c(Cl)cccc1NC(=O)NNC(=O)CCc1ccccc1,28%
7,CCOC(=O)c1[nH]ncc1CN1CCCC(C(=O)c2cc(Cl)ccc2OC)C1 (stereo not drawn),16.4%
8,COc1c(OC)c(O)c2c(=O)cc(-c3c(O)cccc3O)oc2c1OC,2.2%
9,O=C(Cn1ncc2c([nH]c3ccccc32)c1=O)Nc1cccnc1,55.7% (active)
10,O=c1c(=Nc2ccccc2O)c(=O)c2ccccc12,-41.2%
11,O=C(c1ccc(Br)c([N+](=O)[O-])c1)N1CCN(Cc2ccccc2)CC1,-6.4%
12,CCOC(=O)C1=C(N)Oc2cc(O)ccc2C1c1ccc([N+](=O)[O-])cc1 (stereo not drawn),67.7% (active)
13,Cc1nsc(Nc2ccccc2)c1C#N,16.5%
14,CC(=O)/C(C(=N)N1CCN(c2cccc(Cl)c2)CC1)=C(\C)O,24.8%
15,O=C(CSc1ccc(-c2ccccn2)nn1)NCc1ccc(F)cc1,-16.2%
16,O=C(c1ccc(N2CCCC2)c([N+](=O)[O-])c1)N1CCN(c2ccccn2)CC1,-8.1%
17,Cc1cc(O)c(C(=O)/C=C/c2ccccc2)c(=O)o1,0.7%
18,COc1cc(OC)c(NC2c3ccccc3C(=O)N2c2cc(C)ccn2)cc1Cl (stereo not drawn),-37.7%
19,NC(=S)N/N=C/c1coc2ccc(Cl)cc2c1=O,9.6%
20,Cc1c(CCC(=O)O)c(=O)oc2c(C)c3occ(-c4ccc(Br)cc4)c3cc12,27.8%
21,OCCSc1nc(N2CCOCC2)nc(N2CCOCC2)n1,-22.8%

row,Compound,inhibition
1,CC1Cc2ccccc2N1c1ncnc(N)c1[N+](=O)[O-] (stereo not drawn),96.2% (active)
2,COCCN1C(=O)c2cc(C(=O)Nc3cccc(F)c3)ccc2C1Nc1cccc(F)c1 (stereo not drawn),2.2%
3,O=C(CSc1nnc(C2CC2)n1CC1CCCO1)Nc1ccccc1Cl (stereo not drawn),-9%
4,CC(CC(=O)Nc1ncc([N+](=O)[O-])s1)c1ccccc1 (stereo not drawn),-19.5%
5,CCOC1(OCC)N=C(N)C2(C#N)C(c3ccc(NC(C)=O)cc3)C12C#N (stereo not drawn),-12.4%
6,C=CCn1c(=O)c2ccc(C(=O)NCc3ccccc3)cc2n(Cc2cccc(Cl)c2)c1=O,61.7%
7,Cn1c2ccccc2c(=O)c2ccc(C#CC3(N)CCCCC3)cc21,30.6%
8,COC(=O)N/N=C/c1cc(C)n(-c2ccc(F)cc2)c1C,-30%
9,Cc1ccc(S(=O)(=O)CCC(=O)OCC(=O)c2c[nH]c3ccccc23)cc1,17.3%
10,Clc1ncccc1-c1nnn(-c2ccccc2Br)n1,-23.5%
11,O=C(Cc1c(O)c2ccccc2oc1=O)c1ccc(C(F)(F)F)cc1,-10.7%
12,Cc1ccc(N(C(C)C(=O)Nc2cccc(N(C)S(C)(=O)=O)c2)S(C)(=O)=O)cc1 (stereo not drawn),-21.2%
13,CCOC(=O)c1cccc(NC(=O)c2ccc3c(c2)OCO3)c1,-56.6%
14,COCCn1c(C)cc(C2=NNC(=Nc3ccc(Cl)cc3Cl)SC2)c1C,13.9%
15,O=C(COC(=O)/C=C/C(=O)N1CCN(c2ccccc2)CC1)NCc1ccc(F)cc1,-5.2%
16,CCOc1cc(/C=N\Nc2ncc(F)c(N3CCOCC3)n2)ccc1Oc1nc(Cl)ncc1F,19.9%
17,C=CCc1cc(S(=O)(=O)c2ccc(O)c(CC=C)c2)ccc1O,47.4% (active)
18,COc1ccc(Nc2nc(-c3c(C)nc4ncccn34)cs2)cc1,17.6%
19,O=C(CSCc1ccccc1)Nc1ccc(F)cc1F,7.2%
20,CC1=CN2C(=N)/C(=C/c3ccc(Sc4ccc(C)cc4)o3)C(=O)N=C2S1,-6.2%
21,CCCCn1c(NC(=O)c2ccccc2Cl)c(C#N)c2nc3ccccc3nc21,20%

row,Compound,inhibition
1,COc1ccc(NC(=S)N2c3ccccc3CC2C)cc1OC (stereo not drawn),30.4% (active)
2,O=C(COc1ccccc1)NNc1c2ccccc2nc2ccccc12,40.5%
3,Cc1ccccc1OCC(=O)Nc1cccc(C(=O)O)c1,92% (active)
4,COc1ccccc1CNC(=O)c1ccccc1OC,-29.5%
5,COc1ccccc1Oc1nc(-c2ccccc2)cc(C)c1S(C)(=O)=O,-16.2%
6,CCc1ccccc1NC(=O)Nc1cccn(Cc2ccccc2F)c1=O,-23.3%
7,C#CCOn1c(-n2nc(C)cc2C)nc2ccccc2c1=O,2.3%
8,O=C(NCc1nnc(SCC(=O)N2CCCc3ccccc32)o1)c1ccco1,-0.1%
9,CC(=O)c1ccc(Oc2ccc(C(=O)c3ccc(C)c(C)c3)cc2[N+](=O)[O-])cc1,69.6% (active)
10,O=C1CCC(c2ccccc2)N1C(=O)c1cccnc1 (stereo not drawn),-12.6%
11,COc1ccc2nc(NC3=NC(c4ccccc4)CC(=O)N3)nc(C)c2c1 (stereo not drawn),-18.7%
12,CNC(=O)Cc1csc2ccc(Cl)cc12,-7.2%
13,O=c1c(Cc2ccccc2)c(O)ccn1C1CCCCCCC1,-38.2%
14,Cc1cnc(NC(=O)c2nn(C)cc2[N+](=O)[O-])s1,24.8%
15,CN(CC1CCN(CCc2cccc(C(F)(F)F)c2)CC1)C(=O)c1ccc(F)cc1,18.5%
16,Nc1c(-c2ccccc2)c(CSc2nc3ccccc3[nH]2)nn1-c1cccc(Cl)c1,79.7% (active)
17,COc1ccc(CNC(=O)CN(Cc2ccc(Cl)cc2)C(=O)c2csnn2)cc1,-9%
18,Cc1cnc(CN(C)Cc2nc(Cc3cccc(C(F)(F)F)c3)no2)[nH]1,-15.7%
19,CCC(SC1=NCCS1)C(=O)Nc1nnc(-c2ccccc2OC)s1 (stereo not drawn),-17.6%
20,Cc1[nH]n(-c2ccccc2)c(=S)c1C=NCCCN=Cc1c(C)[nH]n(-c2ccccc2)c1=S,88.7% (active)
21,NNC(=O)CCN1CCN(C(c2ccccc2)c2ccccc2)CC1,-18.4%
